Bioassay records (PubChem BioAssay)
H9c2 protect = myocardial damage modulation in H9c2 cells; H9c2 cardiomyocytes, H2O2 injury protection, ATPLite, 2 h; protection from H2O2 cell death, % at 20 µM; 360,000 tested, 0.63% active;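 active = compounds giving at least 50% protection of heart cells from peroxide-induced death in the single-dose screen, raw or plate-pattern-corrected value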;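 also: 0% = DMSO wells with peroxide and 100% = DMSO wells without peroxide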
MIN6 prolif = MIN6 beta-cell proliferation induction; MIN6 cells proliferation, ATPlite luminescence, 48 h; cells starved in 0.2% serum; 100% = growth in 10% serum; AID 2380; 330,000 tested, 0.29% active; proliferation, % at 10 µM;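 active = compounds whose signal lies at least 3.5 SD above the mean of all wells on their plate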;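 also: 0% = DMSO-treated cells in low-serum medium and 100% = 10% serum control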
V-ATPase pHluor = yeast V-ATPase proton transport regulation by pHLuorin; S. cerevisiae, pHLuorin cytosolic pH fluorescence; response, % at 10 µM; 350,000 tested, 0.37% active; AID 504577; in the data active = response mostly above about 7.3%, no sharp cut-off; inactive = mostly below about 5.4%; also: actives read high
HSV replic up = HSV replication enhancement | maximum fold increase | AID 1956 | HSV replication augmentation in cells, fold increase | 220,000 tested, 0.005% active; in the data active = maximum fold increase above about 1.5; tested in PC3 cells
CR mimetic SO = lowers age-related superoxide in aged yeast cells | superoxide response (% of plate mean), % at 10 µM | S. cerevisiae aged cells, superoxide DHE fluorescence; hits give low values | 330,000 tested, 0.18% active;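 active = superoxide response under a set limit, about three screen SD below normal, cut at about 65% in these data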;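 also: yeast aged for seven days with compound at 30 °C before DHE staining; 100% = average MFI of all compound-treated wells on the plate with controls excluded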
pCIP destab = lowers stability of the mouse p/CIP coactivator protein; Q05BA5; F442A p/CIP-EGFP cells, EGFP fluorescence, 16 h; decrease of EGFP signal, % at 10 µM; 290,000 tested, 0.01% active; AID 1984;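 active = EGFP signal decrease of at least 30% at 10 µM or well 3 SD below plate mean, unless failing retest; inactive = the rest, including hits failing retest or dose response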
Target sequence (Q05BA5 1-1403): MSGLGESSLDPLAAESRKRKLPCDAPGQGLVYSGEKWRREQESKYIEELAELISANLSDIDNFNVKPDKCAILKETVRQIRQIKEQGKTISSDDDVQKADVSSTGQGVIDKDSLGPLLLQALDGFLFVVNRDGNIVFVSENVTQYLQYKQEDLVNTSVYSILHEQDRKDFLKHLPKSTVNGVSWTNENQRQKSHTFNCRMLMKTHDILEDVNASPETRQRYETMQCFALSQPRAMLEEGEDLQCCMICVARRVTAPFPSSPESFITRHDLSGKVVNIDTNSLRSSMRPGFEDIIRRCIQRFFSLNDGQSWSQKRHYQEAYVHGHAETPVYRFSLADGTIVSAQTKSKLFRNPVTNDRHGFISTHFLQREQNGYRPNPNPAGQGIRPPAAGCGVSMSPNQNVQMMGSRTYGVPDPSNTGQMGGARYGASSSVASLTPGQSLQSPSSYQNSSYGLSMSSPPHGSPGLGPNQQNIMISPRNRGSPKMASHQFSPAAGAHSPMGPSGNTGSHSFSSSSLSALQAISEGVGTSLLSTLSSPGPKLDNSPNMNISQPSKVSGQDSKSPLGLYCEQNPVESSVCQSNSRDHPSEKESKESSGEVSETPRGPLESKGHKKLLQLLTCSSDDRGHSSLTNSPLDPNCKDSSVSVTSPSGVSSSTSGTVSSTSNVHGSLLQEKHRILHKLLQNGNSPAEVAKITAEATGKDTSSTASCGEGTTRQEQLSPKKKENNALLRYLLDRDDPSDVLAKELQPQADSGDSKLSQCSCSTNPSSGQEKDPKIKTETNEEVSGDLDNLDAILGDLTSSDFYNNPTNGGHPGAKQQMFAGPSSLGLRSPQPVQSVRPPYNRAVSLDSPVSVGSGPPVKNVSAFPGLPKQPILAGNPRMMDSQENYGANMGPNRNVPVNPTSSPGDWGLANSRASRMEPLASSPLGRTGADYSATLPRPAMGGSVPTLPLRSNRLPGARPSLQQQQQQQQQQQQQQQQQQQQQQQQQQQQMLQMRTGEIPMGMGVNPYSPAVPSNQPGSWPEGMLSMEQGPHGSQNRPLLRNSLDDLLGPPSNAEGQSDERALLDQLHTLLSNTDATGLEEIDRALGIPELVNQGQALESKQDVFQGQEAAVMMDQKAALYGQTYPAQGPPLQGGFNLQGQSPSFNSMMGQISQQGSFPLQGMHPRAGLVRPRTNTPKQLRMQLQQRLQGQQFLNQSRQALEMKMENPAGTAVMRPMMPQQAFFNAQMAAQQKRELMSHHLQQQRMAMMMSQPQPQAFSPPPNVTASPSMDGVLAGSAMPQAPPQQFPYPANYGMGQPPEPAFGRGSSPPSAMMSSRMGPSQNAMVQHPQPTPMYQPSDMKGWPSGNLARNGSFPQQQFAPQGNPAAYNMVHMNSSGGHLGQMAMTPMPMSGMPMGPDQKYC
Superoxide pick = confirmation of caloric restriction mimetics inhibiting yeast age-related superoxide; 850 tested, 1% active; shares compounds with CR mimetic SO; superoxide response (% of plate), % at 10 µM; S. cerevisiae aging, superoxide DHE fluorescence; hits give low values;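 active = superoxide signal below 65% of the plate average of sample wells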;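 also: cells aged with compound for 7 days at 30 degrees C before staining; 100% equals mean DHE fluorescence of all compound wells on the plate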
DHE fluor count = counter-screen for compounds affecting DHE oxidation and fluorescence in yeast; shares compounds with CR mimetic SO; S. cerevisiae BY4741, flow cytometry; hits give low values; fluorescence response, % at 10 µM; 850 tested, under 10 active;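 active = fluorescence response below 15%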;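 also: percent of the mean fluorescence averaged over all compound wells on the plate; lower means stronger quenching of DHE signal or ROS scavenging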
Numbers without * were called inactive; i = inactive; nt = no result given. Shown are actives, neighbours in structure and some others; about 1.4% of the full set was active somewhere.

SMILES	H9c2 protect	MIN6 prolif	V-ATPase pHluor	HSV replic up	CR mimetic SO	pCIP destab	Superoxide pick	DHE fluor count
CC(=O)Oc1ccc(Nc2ccccc2)cc1	4	-6	1	i	50*	-12	94	102
CC(=O)Nc1cc2c(cc1NC(=O)Cn1nc(-c3ccccc3F)ccc1=O)OCCO2	0	0	0	i	62*	-4	100	110
Cc1ccc(N(CC(=O)NC2CCCCC2)C(=O)CCCC(=O)Nc2ccccn2)cc1	2	7	0	nt	101	-6	nt	nt
Cc1ccc(CSc2ncnc3onc(C)c23)cc1	-5	0	2	i	58*	-10	112	111
O=C(Nc1ccc2nc3ccccc3nc2c1)c1ccccc1	-8	nt	-4	i	47*	-14	59*	94
CCCCCOC(=O)CSc1nnc(-c2cc(OC)c(OC)c(OC)c2)o1	6	-4	-4	i	113	-3	124	109
Cc1[nH]c2ccccc2c1N=Nc1ccccc1F	-13	-3	2	i	65*	2	91	98
CNS(=O)(=O)c1cc(-c2nnc(Nc3ccc(NC(C)=O)cc3)c3ccccc23)ccc1C	15	2	0	nt	51*	8	104	96
Nn1c(SCC(=O)Nc2ccc3c(c2)OCCO3)nnc1-c1ccccn1	8	-2	0	nt	54*	-14	104	93
O=C(NCCC1=CCCCC1)c1c(O)nc2ccccn2c1=O	-5	-5	-2	nt	64*	-1	85	94
O=C(COc1ccccc1F)Nc1nnc(-c2ccncc2)s1	2	1	1	i	55*	-8	115	108
CCC(CO)Oc1cc(NCc2ccc(O)cc2)c2ncn(C(C)C)c2c1 (configuration not stated)	-2	1	-2	nt	65*	nt	83	91
CCc1ccc(NC(=O)CSc2ccc(-c3ccccn3)nn2)cc1	50*	-7	1	nt	59*	-10	126	113
COC(=O)c1ccc(OC(=O)c2cccnc2SC)cc1	-3	-1	-1	nt	96	5	nt	nt
O=[N+]([O-])c1cccc(/C=C/c2ccncc2)c1	0	-2	5	i	97	-6	nt	nt
CN(C)S(=O)(=O)c1ccc(N2CCCC2)c(C(=O)OCC(=O)N2CCN(c3ccccc3)CC2)c1	1	-4	-2	nt	106	nt	nt	nt
Cc1cc(NC(=O)Cc2cc(F)cc(F)c2)no1	2	-5	-1	nt	116	-2	nt	nt
COc1ccc(-c2nc3ccccc3c(=O)n2O)cc1	7	1	-2	nt	61*	-11	92	86
O=C(c1cccc([N+](=O)[O-])c1)N1CCCC(C(=O)N2CCN(c3ccccc3)CC2)C1 (configuration not stated)	-4	-3	0	nt	104	-3	nt	nt
CCn1c2ccc(CC(=O)O)cc2c2cc(CC(=O)O)ccc21	7	-1	-4	i	105	-19	101	103
CCN1CCCc2cc(CN(CCN3CCOCC3)C(=S)Nc3ccccc3C)ccc21	-2	0	2	i	61*	0	105	101
COc1cc(NS(=O)(=O)c2cc(C)ccc2OC)c(OC)cc1Cl	-19	-2	3	i	99	2	nt	nt
CNC1(C(N)=O)CCN(Cc2ccccc2)CC1	-1	nt	3	nt	nt	nt	nt	nt
Cc1cc(NC(=O)CSc2nnc(-c3ccc(S(=O)(=O)N4CCCC4)cc3)n2C)no1	3	-2	-1	i	51*	-10	90	108
COc1cccc(OCc2cc(C(=O)NC(C)c3cnn(C)c3C)no2)c1 (configuration not stated)	0	7	4	nt	88	2	nt	nt
SMILES	H9c2 protect	MIN6 prolif	V-ATPase pHluor	HSV replic up	CR mimetic SO	pCIP destab	Superoxide pick	DHE fluor count
CSCCC(NC(=O)c1ccco1)C(=O)N1CCN(C(c2ccccc2)c2ccccc2)CC1 (configuration not stated)	3	-4	1	nt	nt	nt	nt	nt
Cc1ccc(NS(=O)(=O)c2ccc(Cl)nc2)c(C)c1	-1	-2	0	nt	nt	nt	nt	nt
CCOC(=O)C(C)CC(C)C(=O)N1CCOCCOCCN(C(=O)C(C)CC(C)C(=O)OCC)CCOCC1 (configuration not stated)	-3	0	-4	i	107	-1	nt	nt
O=C(Nc1ccc(Cl)cc1)[C@@H]1[C@@H]2C(=O)N(c3ccc(Cl)cc3)C(=O)[C@@H]2[C@H]2C=CC=NN21	-4	-5	-5	i	64*	5	99	93
COc1ccccc1C(=O)COC(=O)CCNS(=O)(=O)c1ccc(C)c(C)c1	-9	8	1	nt	89	nt	nt	nt
Cc1ccc(C)c(N2CCN(C(=O)c3ccc4nc(-c5ccco5)c(-c5ccco5)nc4c3)CC2)c1	4	-6	2	i	106	7	nt	nt
CCOC(=O)c1c(N)sc2c1CCC(C)C2 (configuration not stated)	-4	-3	2	i	100	-6	nt	nt
COc1ccc(/C=N/NC(=O)c2sccc2OCc2ccc(F)cc2)cc1OC	53*	-3	-6	i	96	-11	nt	nt
Cn1ncc(Cl)c1C(=O)NNC(=O)Nc1cccc2ccccc12	7	-3	-1	nt	105	-6	nt	nt
CCc1ccc(/C(C)=N/NS(=O)(=O)c2ccc(OC)cc2)s1	-6	0	-1	nt	nt	-3	nt	nt
C=CCC1(CC=C)CCCN1Cc1nc(COc2ccccc2)no1	-1	-3	0	i	111	-8	nt	nt
COc1ccc(NC(=O)CSc2nnc(-c3ccc(C)cc3)n2N)cc1	-3	1	4	i	86	-18	nt	nt
O=C(Nc1ccc(F)c(F)c1)c1ccc(F)c(S(=O)(=O)N2CCOCC2)c1	nt	0	nt	nt	56*	-21	120	110
COc1ccccc1OCCNC(=O)c1ccc(Br)cc1	0	0	-3	nt	58*	4	81	100
CSCCC(NC(=O)c1ccccc1Br)C(=O)NCc1ccc(F)cc1 (configuration not stated)	4	-5	2	nt	23*	-2	88	109
O=C1C=C(N2CCCCCC2)C2(CCCCC2)O1	-1	5	3	i	105	-17	nt	nt
Nc1nc(SCC(=O)NCCCO)nc2sc3c(c12)CCC3	5	0	-2	i	96	-9	nt	nt
Cc1c(C(=O)O)oc2ccc(S(=O)(=O)NCCC3=CCCCC3)cc12	1	-3	3	i	100	-1	nt	nt
CCOCCCn1c(=S)[nH]c2cc(C(=O)NCCc3ccccc3)ccc2c1=O	1	1	3	nt	100	-4	nt	nt
O=C(OCCOc1ccc(Br)cc1)c1ccc(Cl)c(S(=O)(=O)N2CCOCC2)c1	-8	-4	2	nt	86	nt	nt	nt
Fc1ccccc1COc1ccc(C(=S)N2CCCC2)cc1	-10	-4	0	nt	65*	-4	107	93
